Screens deposited in PubChem by several laboratories.
Only some compounds are listed: those with a hit (about 1.9% of all), similar ones and a draw of the others.
BaF3 parental: parental Ba/F3 viability inhibition as JAK2V617F counter-screen; inhibition, % at 5.6 µM; CellTiter-Glo ATP luminescence; AID 1486; actives 1.1% (n = 220,000);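 active = inhibition above a per-campaign cutoff, the mean inhibition of all tested compounds plus 3 SD, cut at about 27% in these data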;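 also: 0% = DMSO wells and 100% = JAK Inhibitor I control wells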
Ba/F3 V617F tox: loss of viability in JAK2V617F-driven Ba/F3 cells | Ba/F3 EpoR-JAK2V617F viability, ATP luminescence | inhibition, % at 5.6 µM | actives 1.1% (n = 220,000);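 active = inhibition above the campaign mean plus 3 SD over all tested compounds, cut at about 24% in these data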;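 also: cytokine-independent growth of Ba/F3 cells driven by EpoR plus mutant JAK2; 0% = DMSO-treated cells and 100% = JAK inhibitor I control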
APP 5UTR inh: APP translation inhibition. inhibition, % at 2 µM. SH-SY5Y APP 5'UTR-luciferase reporter, luminescence. actives 0.82% (n = 190,000);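 active = inhibition above a set limit, derived from the sample mean plus 3 SD, cut at about 45% in these data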
IEC-6 tox: counter-screen for KLF5 inhibitors: cytotoxicity in IEC-6 cells | actives 0.78% (n = 290,000) | IEC-6 cytotoxicity, luminescence viability | inhibition, % at 5 µM; in the data active = inhibition above about 22%;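 also: 0% = plate median of test compound wells and 100% = cytotoxic reference compound wells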
KLF5 inhibitor: suppresses KLF5 promoter-driven expression | DLD-1 KLF5 promoter-luciferase reporter, luminescence | inhibition, % at 5 µM | actives 0.23% (n = 290,000);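 active = inhibition above a per-plate limit of that plate's mean compound inhibition plus 3 SD, cut at about 60% in these data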;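 also: 0% = DMSO wells and 100% = LY294002 at 200 µM; higher means less KLF5 promoter-driven luciferase light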
* = called active by the depositor; nt = no result given; ! = repeats disagree.

SMILES	BaF3 parental	Ba/F3 V617F tox	APP 5UTR inh	IEC-6 tox	KLF5 inhibitor
CC(C)CN1CCN(Cc2ccc(C(F)(F)F)cc2)CC1CCO (stereo not given)	1.3	0.5	nt	0.9	-3.2
O=C(NC1(C(F)(F)F)Oc2ccc(Cl)cc2O1)N1CCC2(CC1)OCCO2 (stereo not given)	19.9	44.4*	47.8*	4.1	-11.1
C[n+]1c(-c2ccccc2)cc(-c2ccc(Cl)cc2)cc1-c1ccccc1	29.8*	46.4*	-5.7	7.7	-1.7
CCN1C[C@]2(C)CC[C@H](OC)[C@]34C2[C@H](OC(C)=O)[C@@]2(OCO[C@@]25C[C@H](OC)[C@H]2C[C@]3(O)C5[C@H]2OC)[C@@H]14	nt	nt	nt	-3.5	-18.1
Cn1c(NN=O)nc2ccccc21	4.1	-0.2	75.2*	9.8	-37.1
N=c1sccn1Cc1ccccc1F	nt	nt	nt	-2.2	-21.5
COC(=O)CSC1=NP(=S)(SCC(=O)OC)N2CCCC2=C1C#N (stereo not given)	77.7*	-0.2	-0.1	-2.9	-9.2
Cc1ccc(N2C(=O)NC(=O)/C(=C/C=C/c3ccco3)C2=O)cc1	9.3	3.6	-4.1	-6.6	-16.8
CCN(CC)C(=O)c1ccc(NC(=O)Nc2ccccc2F)cc1	43.0*	43.3*	-121.3	28.2*	35.1
COc1ccc(-n2nc(C(=O)NCC(=O)N3CCC4(CC3)OCCO4)c3ccccc3c2=O)c(OC)c1	nt	nt	nt	-1.7	-67.9
Oc1ccccc1C1NCc2ccccc2-n2cccc21 (stereo not given)	nt	nt	nt	-7.7	-18.4
CCCCn1c(C)c(C(=O)OCC)c2c(CN3CCCC3)c(O)ccc21	nt	nt	nt	8.5	-20.6
CC1(C)OC(c2ccccc2)=C/C(=C/C=C2C(=O)NC(=S)NC2=O)O1	42.4*	-2.2	-10.9	-7.2	1.4
O=C(Cn1ncn2c(cc3cc(F)ccc32)c1=O)N1CCC2(CC1)OCCO2	nt	nt	nt	-3.6	-32.7
COc1ccc(-c2nc3ccc(C(=O)N4CCC5(CC4)OCCO5)cc3nc2-c2ccc(OC)cc2)cc1	nt	nt	nt	-4.6	12.5
O=c1c2ccccc2nc(/C=C/c2ccc([N+](=O)[O-])o2)n1-c1ccc(O)cc1	2.6	3.3	80.3*	-3.8	-30.9
CN(C(=O)CNC(=O)OCc1ccccc1)c1ccc(Br)cc1C(=O)c1ccccc1Cl	15.1	10.0	80.1*	2.7	7.2
O=C(NC1(C(F)(F)F)Oc2ccccc2O1)N1CCC2(CC1)OCCO2	3.6	7.7	13.6	2.9	-5.9
Cc1nc2cc(-c3ccc(Cl)cc3)nn2c(C)c1CCC(=O)N1CCC2(CC1)OCCO2	3.9	0.1	49.6*	0.1	-20.7
CC12CC[C@H]3[C@@H](CCC4(O)C[C@H](O)CCC34/C=N/NC(=O)c3ccccc3Cl)C1(O)CCC2C1=CC(=O)OC1 (stereo not given in full)	-1.5	-0.6	nt	-0.4	-38.1
Cc1cccnc1-n1c(-c2ccccc2)nc2ccccc2c1=O	6.2	0.8	2.5	-3.0	-41.0
O=c1c2ccccc2nc(CSc2ncnc3nc[nH]c23)n1-c1ccccc1Cl	16.8	11.5	5.3	4.6	-16.4
CCOc1ccc(Cl)cc1CNCCc1ccccc1F	63.3*	28.8*	nt	0.0	-30.9
C[C@H]1O[C@@H](OC2CC[C@]3(C=O)[C@H]4CC[C@]5(C)[C@@H](C6=CC(=O)OC6)CC[C@]5(O)[C@@H]4CC[C@]3(O)C2)CC2OC(C)(C)OC21 (stereo not given in full)	nt	nt	nt	-4.6	109.8*
O=c1c2ccccc2nc(CSc2ncnc3nc[nH]c23)n1-c1ccccc1	31.8*	8.9	-6.5	10.1	3.6
SMILES	BaF3 parental	Ba/F3 V617F tox	APP 5UTR inh	IEC-6 tox	KLF5 inhibitor
O=c1[nH]sc2cc(F)ccc12	-0.6	27.8*	5.6	1.4	-10.3
OCC[n+]1c2ccccc2nc2ccc(N3CCOCC3)cc21	31.1*	18.9	nt	8.4	-12.1
Cn1nc(-c2ccc(OCC(=O)N3CCN(Cc4ccccc4)CC3)cc2)c2ccccc2c1=O	38.8*!	1.1	-16.7	4.9	-45.9
COc1ccc(CCNCc2ccccc2F)cc1OC	1.9	-4.1	36.7	1.0	-37.9
CC(=NCc1ccc(F)cc1)c1c(O)n(C)c(=O)n(C)c1=O	30.9*	35.4*	11.2	6.8	43.3
COc1ccc(C(C)=O)cc1CC(C(=O)c1ccc(C)c(C)c1)N(C)C (stereo not given)	2.9	-4.2	11.8	2.2	1.4
O=C1CN(O)C(c2ccccc2Cl)=c2cc(Br)ccc2=N1	nt	nt	nt	-2.5	-21.2
COc1ccc(C(=O)C(Cc2ccccc2)N(C)C)cc1 (stereo not given)	36.5*	35.4*	-7.1	0.4	-19.9
COc1ccc(C(C)=O)cc1CC(C(=O)c1ccc(F)cc1)N(C)C (stereo not given)	40.0*	0.9	-4.8	-4.3	-18.3
Fc1cccc(C2NCc3ccccc3-n3cccc32)c1 (stereo not given)	nt	nt	nt	-0.9	-9.6
CCN(CC)C1=NC(=[N+](CC)CC)c2ccccc21	66.2*	79.6*	1.2	-1.1	8.6
C[C@H]1O[C@@H](O[C@H]2[C@@H](O)C[C@H](O[C@H]3[C@@H](O)C[C@H](O[C@H]4CC[C@@]5(C)[C@H](CC[C@@H]6[C@@H]5CC[C@]5(C)[C@@H](C7=CC(=O)OC7)CC[C@]65O)C4)O[C@@H]3C)O[C@@H]2C)C[C@H](O)[C@@H]1O	5.7	-0.6	94.4*	4.9	100.0*
COP(=S)(OC)c1c(C)nn(CCC#N)c1NC(=O)c1ccc(Cl)cc1	nt	nt	nt	-5.1	2.9
Cc1cc(C)cc(N2C(=O)NC(=O)/C(=C\C=C\c3ccco3)C2=O)c1	5.1	0.8	46.5*	-5.7	-17.1
CC(C)N1CC=C(c2c[nH]c3ccccc23)CC1	64.7*	86.9*	3.0	-3.9	-3.4
CCN(CC)C(=O)c1ccc(NC(=O)CCCSc2ccccc2)cc1	3.2	-0.5	7.8	5.5	-17.6
O=[N+]([O-])c1cc(Cl)c(O)c(-[n+]2c(-c3ccccc3)cc(-c3ccccc3)cc2-c2ccccc2)c1	nt	nt	nt	-8.5	-12.4
CCOc1cc2c(cc1OCC)-n1cccc1C(c1cccc([N+](=O)[O-])c1)NC2 (stereo not given)	nt	nt	nt	-1.0	10.0
Cc1ccc(-c2nc3ccccc3c(=O)n2-c2ncccc2C)cc1	95.5*	2.3	19.8	4.6	-17.4
O=c1[nH]c(=O)n(-c2ccc(F)cc2)c(O)c1C=Nc1ccccc1N1CCCC1	38.4*	5.1	-1.5	-1.5	1.1
Cc1cccc(-n2c(/C=C/c3ccc([N+](=O)[O-])o3)nc3ccccc3c2=O)c1	2.2	-3.0	nt	-7.6	-19.9
CN(C)c1ccc(-[n+]2c(-c3ccccc3)cc(-c3ccccc3)cc2-c2ccccc2)cc1	94.5*	101.1*	44.8	71.0*	60.5
O=C(CCn1nc(-c2ccc(Cl)cc2)ccc1=O)N1CCC2(CC1)OCCO2	11.7	1.4	-13.3	-7.7	-0.8
O=c1[nH]c(=S)n(CCC2=CCCCC2)c(O)c1/C=N/N1CCOCC1	0.7	-4.2	nt	-4.3	-20.6
C1=C(c2c[nH]c3ccccc23)CCNC1	1.2	-1.4	-13.8	0.0	-19.7
COc1ccc(O)c2c(=O)c3c(OC)cc4c(c3oc12)C1C=COC1O4 (stereo not given)	7.8	3.9	nt	29.9*	1.8
